CHT block = inhibitors of human choline transporter CHT; High affinity choline transporter 1 (Homo sapiens), Q9GZV3; CHT-expressing cells, membrane potential dye, choline response; hits give low values; B-score at 10 µM; 0.86% of 310,000 active;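 active means B-score over 3 SD under the library average, and starting fluorescence ratio not unusually high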;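 further: choline stimulus applied at its EC90 after an EC20 pre-addition; B-score computed on integrated fluorescence ratio after choline addition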
Target sequence (Q9GZV3 whole entry, looked up): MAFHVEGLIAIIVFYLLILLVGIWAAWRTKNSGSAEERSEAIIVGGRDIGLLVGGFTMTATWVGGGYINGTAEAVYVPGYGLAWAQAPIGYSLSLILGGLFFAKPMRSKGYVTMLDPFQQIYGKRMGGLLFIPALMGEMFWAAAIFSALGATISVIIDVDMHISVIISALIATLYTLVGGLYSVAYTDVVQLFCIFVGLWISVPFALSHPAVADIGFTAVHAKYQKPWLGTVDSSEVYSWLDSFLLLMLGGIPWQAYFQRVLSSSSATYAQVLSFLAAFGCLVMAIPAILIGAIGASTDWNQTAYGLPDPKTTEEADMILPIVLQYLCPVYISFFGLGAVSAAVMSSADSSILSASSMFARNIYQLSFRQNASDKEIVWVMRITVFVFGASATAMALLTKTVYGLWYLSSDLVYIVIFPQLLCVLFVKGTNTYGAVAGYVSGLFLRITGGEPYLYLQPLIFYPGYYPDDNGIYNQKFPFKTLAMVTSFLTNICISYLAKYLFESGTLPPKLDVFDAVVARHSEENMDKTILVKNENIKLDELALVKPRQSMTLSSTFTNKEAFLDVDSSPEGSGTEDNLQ
GPR7 antag = GPR7 receptor antagonists, primary screen, cell-based, fluorescence, single concentration; 1.1% of 290,000 active; inhibition, % at 4.4 µM; Neuropeptides B/W receptor type 1 (Homo sapiens), P48145; GPR7-expressing cells, fluorescence antagonist assay; AID 1861, 2009; in the data active means inhibition above about 16%, passing the limit was not always enough;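 further: cells stimulated with the agonist NPW; 0% = agonist with vehicle and 100% = vehicle without agonist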
Kir21 block = inhibitors of mouse Kir2.1 inward-rectifier potassium channel; Inward rectifier potassium channel 2 (Mus musculus), P35561; HEK293-Kir2.1, FluxOR thallium flux fluorescence; hits give low values; B-score at 10 µM; 0.85% of 310,000 active; AID 1672, 2009;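 active means fluorescence ratio B-score at or below minus 3 SD of library scores, with starting-brightness B-score within 2 SD, cut at about -4.2 in these data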;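 further: channel flux triggered by added potassium and thallium sulfate stimulus; B-score of peak minus minimum fluorescence over baseline after thallium stimulus; more negative B-score means stronger Kir2.1 block with less thallium influx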
TMEM16A act = TMEM16A chloride channel activators or potentiators, primary screen, cell-based, HTS; HEK293 TMEM16A/YFP-H148Q/I152L, iodide quench fluorescence; hits give low values; AID 623877, 2012; Anoctamin-1 (Mus musculus), Q8BHY3; 0.3% of 340,000 active; B-score at 10 µM;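 active means fluorescence-ratio B-score plate-corrected deviation score at least 3 library SD below zero, with starting fluorescence score within 5 deviations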;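 further: channel opened by trigger with iodide after compound preincubation; score built on the fluorescence ratio of max minus min over baseline; more negative score means more quench and so TMEM16A activation or potentiation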
CHT allo act = CHT positive allosteric modulators, primary screen, cell-based, membrane potential dye, choline EC20; High affinity choline transporter 1 (Homo sapiens), Q9GZV3; CHT-expressing cells; hits give high values; LV-AA mutant CHT in HEK293 cells; B-score at 10 µM; 0.49% of 310,000 active; AID 488977, 2010;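 active means initial fluorescence not abnormally high and integrated response B-score, plate-corrected, over 3 SD above library mean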
ANO1 block = TMEM16A chloride channel inhibitors, primary screen, cell-based, HTS. 1.2% of 310,000 active. normalized B-score (activity score, 25-100; higher = stronger inhibition) at 10 µM. HEK293 TMEM16A/YFP iodide influx fluorescence, ionomycin. Anoctamin-1 (Mus musculus), Q8BHY3;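 active means ratio plate-corrected score three or more library SD toward inhibition, starting fluorescence score within five deviations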;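 further: score derived from kinetic fluorescence span divided by baseline fluorescence per well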
CHT block conf = CHT inhibitors, confirmation, cell-based, membrane potential dye, duplicate; shares compounds with CHT block; CHT-expressing cells, choline membrane potential dye; LV-to-AA substituted CHT, HEK293 cells; CHT activity remaining % of control (hits give low values), % at 10 µM; 70% of 2,400 active; AID 493221, 2011;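 active means choline transporter activity left, mean of duplicates at 10 µM, below buffer-only control mean minus 3 SD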;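 further: depolarization triggered by choline at its EC90 following an EC20 pre-addition; 0% = hemicholinium-3 full block and 100% = buffer-only control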
HEK293 CHT ctr = membrane potential effects in parental HEK293, counter-screen for CHT inhibitor project, cell-based, membrane potential dye; shares compounds with CHT block; choline response; active = decrease or increase beyond buffer ±3SD; membrane potential ratio readout (active if shifted either direction beyond buffer ±3SD; no single direction) at 10 µM; 4% of 2,400 active;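 further: parental cells lack the transporter so any hit is non-specific; ratio is peak minus trough fluorescence over baseline after EC90 choline challenge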
Numbers without * were called inactive; i = inactive; . = no result given. Shown are actives, neighbours in structure and some others; about 3.7% of the full set was active somewhere.

SMILES	CHT block	GPR7 antag	Kir21 block	TMEM16A act	CHT allo act	ANO1 block	CHT block conf	HEK293 CHT ctr
COc1ccccc1C(=O)NNC(=S)NC(=O)c1cc(OC)c(OC)c(OC)c1	i	-8	-0.65	i	i	i	.	.
Cc1cc(F)ccc1S(=O)(=O)N1CCC2(CC1)OCCN2S(=O)(=O)c1cccs1	i	.	-0.03	i	i	i	.	.
CC1CCC(NC(=O)c2cccc(S(=O)(=O)N3CCN(C)CC3)c2)CC1 (stereo unspecified)	-13*	.	-0.24	i	i	i	9.1%*	i
N#CC12CCCCC1CC1CCCCC1(C#N)N2CCO (stereo unspecified)	-5.7*	-6	-0.55	i	i	i	i	i
Cc1nc(N2CCCCC2C)c2c(C)c(C(=O)Nc3ccccc3C(F)(F)F)sc2n1 (stereo unspecified)	-7.5*	-17	-0.97	i	i	i	i	i
COc1cccc(/C=N/NC(=O)Cn2cnc3c2c(=O)n(C)c(=O)n3C)c1OC	i	-14	-2.8	i	i	i	.	.
OCCC1CN(Cc2cccc(-n3cccn3)c2)CCN1Cc1ccccc1 (stereo unspecified)	i	-9	-0.64	i	i	i	.	.
C(#Cc1ccccc1)CN1CCCCC1	i	-10	0.46	i	i	i	.	.
CC(Oc1ccc(Cl)cc1Cl)C(=O)NC1=NN(c2ccccc2)C(=O)C1 (stereo unspecified)	-6.3*	-12	2.1	i	i	i	39%*	i
Cc1ccc2c(c1)C1C=CCC1C(C(=O)O)N2 (stereo unspecified)	i	18	0.1	.	i	i	.	.
CCn1ncc(Cl)c1C(=O)NC(C)c1ccccc1 (stereo unspecified)	i	-9	1.2	i	i	i	.	.
CCOc1cc(/C=C2/C(=O)ON=C2C)cc(Br)c1O	-9.6*	-12	-1.9	i	i	i	42%*	i
C=CCNc1nc(SC)nc2ccsc12	-11*	-4	1.3	i	i	i	3.0%*	i
O=C1Nc2ccccc2C1(O)c1ccccc1 (stereo unspecified)	i	-11	1.2	i	i	i	.	.
CCN(Cc1ccncc1)C(=O)c1ccccc1NS(=O)(=O)c1ccc(Br)cc1	i	-22	0.95	i	i	i	.	.
CCOC(=O)N1CCC(NC(=O)CSCc2cnn(-c3ccccc3)c2-n2cccc2)CC1	-7.3*	0	-1.2	i	i	i	i	i
COc1ccc([N+](=O)[O-])cc1NCc1ccccc1	i	-16	0.11	i	i	i	.	.
CN(CC(=O)Nc1ccc(Br)cc1)Cc1ccccc1	i	5	1.6	i	i	i	.	.
CCc1cc(CC)c(/C=N/NC(N)=O)c(CC)c1/C=N/NC(N)=O	-9.3*	-12	-0.32	i	i	i	19%*	i
O=C(CCC1CCCC1)NCCS(=O)(=O)N1CCN(c2ccc(F)cc2)CC1	-5.2*	.	0.18	i	i	i	i	i
Cc1cc(C)n(CCNC(=O)CC2C(=O)NCCN2Cc2ccccc2C(F)(F)F)n1 (stereo unspecified)	-6.4*	-9	-0.08	i	i	i	i	i
CCCCn1c(SCC(=O)N2CCC(C)CC2)nc2ccsc2c1=O	i	12	-1.2	i	i	i	60%*	i
CN1CCN(S(=O)(=O)c2ccc(NC(=O)c3ccc(Br)s3)cc2)CC1	-7.7*	18*	-1	i	i	i	24%*	i
Nc1ccccc1C(=O)NC1CCCNC1=O (stereo unspecified)	-16*	.	-1.6	i	i	i	i	i
C/C(=N\NC(=S)NCc1ccccc1)c1ccc(Br)cc1	i	5	-0.16	i	i	i	.	.
SMILES	CHT block	GPR7 antag	Kir21 block	TMEM16A act	CHT allo act	ANO1 block	CHT block conf	HEK293 CHT ctr
COc1cc(Br)ccc1NC(=O)c1ccccc1-c1ccccc1C(=O)O	-5.4*	.	-0.13	i	i	i	i	i
Cc1nc(C)c(-c2csc(Nc3ccc(N)cc3)n2)s1	i	-3	-2.1	i	i	i	.	.
CCSc1nnc(NC(=O)C(C)(C(F)(F)F)C(F)(F)F)s1	-8.8*	-16	0.58	i	i	i	70%*	i
CC(NC(=O)CCn1ccc2cc(S(=O)(=O)N3CCCC3)ccc21)c1ccccc1 (stereo unspecified)	i	1	-0.84	i	i	i	.	.
CCC(C)Sc1ccc(-c2nc3ccc(C)cn3c2NCc2ccccc2)cc1OC (stereo unspecified)	i	.	0.52	i	i	i	.	.
NC(=O)COC(=O)c1ccc(Cl)c(S(=O)(=O)N2CCN(c3ccc(F)cc3)CC2)c1	-7.1*	0	2.2	i	i	i	59%*	i
NC(=O)C[C@H](NC(=O)c1ccc(Cl)cc1)C(=O)OCc1ccccc1	.	.	.	i	.	.	.	.
COc1cccc(N2CCN(c3ncnc4c3[nH]c3ccc(F)cc34)CC2C)c1 (stereo unspecified)	-7*	84*	-0.76	i	i	100*	63%*	i
CNC(=S)N1CCN(c2nc3ccccc3s2)CC1	i	-2	0.7	i	i	i	.	.
O=C(CCc1ccccc1O)NC1CCCc2ccccc21 (stereo unspecified)	-6.2*	9	-2.5	i	i	i	i	i
COC(=O)NNC(=S)NCc1ccc(C)cc1	-6.7*	-8	0.03	i	i	i	i	i

Bioassay records: PubChem BioAssay, several laboratories
